Reference: PubChem BioAssay (NCATS)
Results filed as inconclusive are left out. The source made the active and inactive calls. Calls follow the shape of the dose curve; as a rule, active = well fitted inhibition curve with a large enough effect; inconclusive = small, poorly fitted or top-dose-only effect; inactive = flat fitted curve, though single readings scatter.

Target: Lysine-specific demethylase 5B (Homo sapiens) (UniProt Q9UGL1)
Experiment: Optimization screen for KDM5B Histone Demethylases FDH coupled qHTS against the LOPAC library (AID 1347166); also: 0% is about no effect
Conditions: KDM5B demethylation, FDH-coupled NADH fluorescence (FDH is formaldehyde dehydrogenase); series mostly up to 57.5 µM; activity, negative = inhibition: at the top concentration
Procedure, shortened: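 KDM5BDeltaAP (200nM final) in 50mM HEPES pH 7.5, 0.01% Tween-20 was preincubated with compound for 10 min at room temperature. A substrate mix of 12.5uM H3K4Me3, 25uM a-ketoglutarate, ascorbate, Fe2+, NAD+ and formaldehyde dehydrogenase was then added. NADH fluorescence (340/450 nm) was read initially and after 30 min.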

Sequence of Lysine-specific demethylase 5B (Homo sapiens) (Q9UGL1 whole entry, looked up): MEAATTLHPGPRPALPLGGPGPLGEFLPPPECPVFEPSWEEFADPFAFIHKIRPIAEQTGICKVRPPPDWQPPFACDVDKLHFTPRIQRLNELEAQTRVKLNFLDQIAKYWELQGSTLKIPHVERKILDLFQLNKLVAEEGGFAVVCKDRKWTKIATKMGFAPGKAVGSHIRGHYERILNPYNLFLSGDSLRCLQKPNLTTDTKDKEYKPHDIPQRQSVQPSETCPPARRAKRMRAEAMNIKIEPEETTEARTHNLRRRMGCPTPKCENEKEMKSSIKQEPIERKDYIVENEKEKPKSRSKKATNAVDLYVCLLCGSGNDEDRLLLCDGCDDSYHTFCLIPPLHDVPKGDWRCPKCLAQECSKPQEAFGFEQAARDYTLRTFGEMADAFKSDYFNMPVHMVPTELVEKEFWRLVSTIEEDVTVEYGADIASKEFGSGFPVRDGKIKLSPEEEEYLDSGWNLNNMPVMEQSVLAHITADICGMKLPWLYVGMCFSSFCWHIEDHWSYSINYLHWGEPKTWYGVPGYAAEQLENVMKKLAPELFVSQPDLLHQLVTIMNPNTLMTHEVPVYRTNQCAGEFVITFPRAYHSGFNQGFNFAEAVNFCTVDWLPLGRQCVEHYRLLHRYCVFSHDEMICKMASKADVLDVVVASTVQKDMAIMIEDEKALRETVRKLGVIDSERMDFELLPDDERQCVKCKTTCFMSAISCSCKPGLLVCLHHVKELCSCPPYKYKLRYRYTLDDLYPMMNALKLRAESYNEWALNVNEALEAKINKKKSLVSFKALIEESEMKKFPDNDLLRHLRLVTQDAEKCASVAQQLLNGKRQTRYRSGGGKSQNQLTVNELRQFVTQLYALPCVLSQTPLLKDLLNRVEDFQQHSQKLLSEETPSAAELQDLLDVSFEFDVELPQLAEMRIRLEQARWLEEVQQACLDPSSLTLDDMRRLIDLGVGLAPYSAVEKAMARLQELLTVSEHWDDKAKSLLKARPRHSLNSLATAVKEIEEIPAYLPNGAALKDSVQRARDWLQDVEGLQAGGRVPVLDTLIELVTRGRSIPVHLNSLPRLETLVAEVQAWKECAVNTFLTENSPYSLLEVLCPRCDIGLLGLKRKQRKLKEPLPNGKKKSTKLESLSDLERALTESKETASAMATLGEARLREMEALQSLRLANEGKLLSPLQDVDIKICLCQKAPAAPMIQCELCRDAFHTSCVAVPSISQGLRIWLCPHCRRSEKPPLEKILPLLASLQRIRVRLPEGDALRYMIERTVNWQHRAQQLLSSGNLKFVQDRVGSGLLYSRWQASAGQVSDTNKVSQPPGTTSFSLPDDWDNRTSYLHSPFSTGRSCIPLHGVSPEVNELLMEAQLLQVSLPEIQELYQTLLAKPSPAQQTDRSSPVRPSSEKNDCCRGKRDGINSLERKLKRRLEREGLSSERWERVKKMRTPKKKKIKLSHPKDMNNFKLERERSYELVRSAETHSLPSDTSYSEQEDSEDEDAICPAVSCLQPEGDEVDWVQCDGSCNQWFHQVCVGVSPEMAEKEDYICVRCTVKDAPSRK

Compound | activity, negative = inhibition
OC[C@H]1O[C@@H](n2cnc3c(Nc4ccccc4)ncnc32)[C@H](O)[C@@H]1O | -5.28% (inactive)
CN(C)c1ccc(/C=C2\C(=O)Nc3ccccc32)cc1 | -11.8% (inactive)
Nc1ncnc2c1c(I)cn2[C@@H]1C[C@H](N)[C@@H](O)[C@H]1O | -16% (inactive)
